Measurements as given in the supplement of paper PMC11732987, “Enantioselective OTUD7B fragment discovery through chemoproteomics screening and high-throughput optimisation” (Communications Chemistry, 2025).

Assays:
Assay in all cases: log2 ratio of Biotin-Ahx-Ub-VS probe labelling (fragment/DMSO); higher = less target engagement (more negative = stronger competition), active = hit call of the paper (q ≤ 0.05, log2 ratio ≤ -1)
Conditions in all cases: compound concentration: 200 uM; treatment time: 3 h
USP19 = target: T1, USP19 (UniProt O94966)
T1 sequence (whole entry): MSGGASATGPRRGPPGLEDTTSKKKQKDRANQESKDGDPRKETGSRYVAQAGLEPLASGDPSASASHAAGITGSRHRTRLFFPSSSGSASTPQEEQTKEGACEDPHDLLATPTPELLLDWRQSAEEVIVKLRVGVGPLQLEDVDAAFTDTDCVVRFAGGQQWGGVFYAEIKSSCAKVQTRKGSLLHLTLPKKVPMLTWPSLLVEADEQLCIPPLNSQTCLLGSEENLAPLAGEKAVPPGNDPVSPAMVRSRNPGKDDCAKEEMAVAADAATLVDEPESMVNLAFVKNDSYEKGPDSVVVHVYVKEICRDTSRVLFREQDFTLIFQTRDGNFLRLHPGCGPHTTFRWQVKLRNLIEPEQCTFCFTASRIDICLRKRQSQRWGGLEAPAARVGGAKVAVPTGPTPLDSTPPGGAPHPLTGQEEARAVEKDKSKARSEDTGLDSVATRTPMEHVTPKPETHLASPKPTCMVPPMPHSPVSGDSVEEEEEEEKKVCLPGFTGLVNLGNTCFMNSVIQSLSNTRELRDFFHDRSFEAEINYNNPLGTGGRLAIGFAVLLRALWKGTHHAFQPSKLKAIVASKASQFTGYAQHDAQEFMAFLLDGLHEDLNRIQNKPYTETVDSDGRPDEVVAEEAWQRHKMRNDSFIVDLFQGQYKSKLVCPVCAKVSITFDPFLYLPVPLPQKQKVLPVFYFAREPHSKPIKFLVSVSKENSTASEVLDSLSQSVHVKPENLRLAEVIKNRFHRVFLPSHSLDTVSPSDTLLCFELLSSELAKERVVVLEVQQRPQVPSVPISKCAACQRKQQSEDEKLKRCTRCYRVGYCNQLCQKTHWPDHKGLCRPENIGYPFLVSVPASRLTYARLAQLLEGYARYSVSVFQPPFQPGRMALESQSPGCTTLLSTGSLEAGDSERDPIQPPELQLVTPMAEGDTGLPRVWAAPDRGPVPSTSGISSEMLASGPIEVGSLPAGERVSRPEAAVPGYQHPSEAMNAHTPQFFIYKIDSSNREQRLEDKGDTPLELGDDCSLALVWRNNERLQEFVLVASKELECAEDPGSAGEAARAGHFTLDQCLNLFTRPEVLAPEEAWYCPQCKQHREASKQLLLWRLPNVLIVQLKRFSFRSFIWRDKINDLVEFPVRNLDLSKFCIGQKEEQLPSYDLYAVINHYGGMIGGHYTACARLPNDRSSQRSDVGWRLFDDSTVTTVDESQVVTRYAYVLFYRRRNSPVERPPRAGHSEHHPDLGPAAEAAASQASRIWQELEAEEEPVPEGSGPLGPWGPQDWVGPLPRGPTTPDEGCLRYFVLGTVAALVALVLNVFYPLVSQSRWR
Method in brief: (§1)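 Each value is an average log2 ratio of fragment to vehicle, tested by unpaired t-test. The underlying Spectronaut label-free quantities were global-median-normalised, and only proteins with ≥2 unique peptides were included. Triplicate HEK293T lysate samples (495 µg) were exposed to fragment at 200 µM or vehicle for 3 h, then to Biotin-Ahx-Ub-VS at 0.5 µM final for 1 h, before NeutrAvidin enrichment of labelled DUBs, LysC and trypsin digestion, and diaPASEF LC-MS/MS.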

USP24 = USP24 (UniProt Q9UPU5)
Chain of USP24 (Q9UPU5 whole entry): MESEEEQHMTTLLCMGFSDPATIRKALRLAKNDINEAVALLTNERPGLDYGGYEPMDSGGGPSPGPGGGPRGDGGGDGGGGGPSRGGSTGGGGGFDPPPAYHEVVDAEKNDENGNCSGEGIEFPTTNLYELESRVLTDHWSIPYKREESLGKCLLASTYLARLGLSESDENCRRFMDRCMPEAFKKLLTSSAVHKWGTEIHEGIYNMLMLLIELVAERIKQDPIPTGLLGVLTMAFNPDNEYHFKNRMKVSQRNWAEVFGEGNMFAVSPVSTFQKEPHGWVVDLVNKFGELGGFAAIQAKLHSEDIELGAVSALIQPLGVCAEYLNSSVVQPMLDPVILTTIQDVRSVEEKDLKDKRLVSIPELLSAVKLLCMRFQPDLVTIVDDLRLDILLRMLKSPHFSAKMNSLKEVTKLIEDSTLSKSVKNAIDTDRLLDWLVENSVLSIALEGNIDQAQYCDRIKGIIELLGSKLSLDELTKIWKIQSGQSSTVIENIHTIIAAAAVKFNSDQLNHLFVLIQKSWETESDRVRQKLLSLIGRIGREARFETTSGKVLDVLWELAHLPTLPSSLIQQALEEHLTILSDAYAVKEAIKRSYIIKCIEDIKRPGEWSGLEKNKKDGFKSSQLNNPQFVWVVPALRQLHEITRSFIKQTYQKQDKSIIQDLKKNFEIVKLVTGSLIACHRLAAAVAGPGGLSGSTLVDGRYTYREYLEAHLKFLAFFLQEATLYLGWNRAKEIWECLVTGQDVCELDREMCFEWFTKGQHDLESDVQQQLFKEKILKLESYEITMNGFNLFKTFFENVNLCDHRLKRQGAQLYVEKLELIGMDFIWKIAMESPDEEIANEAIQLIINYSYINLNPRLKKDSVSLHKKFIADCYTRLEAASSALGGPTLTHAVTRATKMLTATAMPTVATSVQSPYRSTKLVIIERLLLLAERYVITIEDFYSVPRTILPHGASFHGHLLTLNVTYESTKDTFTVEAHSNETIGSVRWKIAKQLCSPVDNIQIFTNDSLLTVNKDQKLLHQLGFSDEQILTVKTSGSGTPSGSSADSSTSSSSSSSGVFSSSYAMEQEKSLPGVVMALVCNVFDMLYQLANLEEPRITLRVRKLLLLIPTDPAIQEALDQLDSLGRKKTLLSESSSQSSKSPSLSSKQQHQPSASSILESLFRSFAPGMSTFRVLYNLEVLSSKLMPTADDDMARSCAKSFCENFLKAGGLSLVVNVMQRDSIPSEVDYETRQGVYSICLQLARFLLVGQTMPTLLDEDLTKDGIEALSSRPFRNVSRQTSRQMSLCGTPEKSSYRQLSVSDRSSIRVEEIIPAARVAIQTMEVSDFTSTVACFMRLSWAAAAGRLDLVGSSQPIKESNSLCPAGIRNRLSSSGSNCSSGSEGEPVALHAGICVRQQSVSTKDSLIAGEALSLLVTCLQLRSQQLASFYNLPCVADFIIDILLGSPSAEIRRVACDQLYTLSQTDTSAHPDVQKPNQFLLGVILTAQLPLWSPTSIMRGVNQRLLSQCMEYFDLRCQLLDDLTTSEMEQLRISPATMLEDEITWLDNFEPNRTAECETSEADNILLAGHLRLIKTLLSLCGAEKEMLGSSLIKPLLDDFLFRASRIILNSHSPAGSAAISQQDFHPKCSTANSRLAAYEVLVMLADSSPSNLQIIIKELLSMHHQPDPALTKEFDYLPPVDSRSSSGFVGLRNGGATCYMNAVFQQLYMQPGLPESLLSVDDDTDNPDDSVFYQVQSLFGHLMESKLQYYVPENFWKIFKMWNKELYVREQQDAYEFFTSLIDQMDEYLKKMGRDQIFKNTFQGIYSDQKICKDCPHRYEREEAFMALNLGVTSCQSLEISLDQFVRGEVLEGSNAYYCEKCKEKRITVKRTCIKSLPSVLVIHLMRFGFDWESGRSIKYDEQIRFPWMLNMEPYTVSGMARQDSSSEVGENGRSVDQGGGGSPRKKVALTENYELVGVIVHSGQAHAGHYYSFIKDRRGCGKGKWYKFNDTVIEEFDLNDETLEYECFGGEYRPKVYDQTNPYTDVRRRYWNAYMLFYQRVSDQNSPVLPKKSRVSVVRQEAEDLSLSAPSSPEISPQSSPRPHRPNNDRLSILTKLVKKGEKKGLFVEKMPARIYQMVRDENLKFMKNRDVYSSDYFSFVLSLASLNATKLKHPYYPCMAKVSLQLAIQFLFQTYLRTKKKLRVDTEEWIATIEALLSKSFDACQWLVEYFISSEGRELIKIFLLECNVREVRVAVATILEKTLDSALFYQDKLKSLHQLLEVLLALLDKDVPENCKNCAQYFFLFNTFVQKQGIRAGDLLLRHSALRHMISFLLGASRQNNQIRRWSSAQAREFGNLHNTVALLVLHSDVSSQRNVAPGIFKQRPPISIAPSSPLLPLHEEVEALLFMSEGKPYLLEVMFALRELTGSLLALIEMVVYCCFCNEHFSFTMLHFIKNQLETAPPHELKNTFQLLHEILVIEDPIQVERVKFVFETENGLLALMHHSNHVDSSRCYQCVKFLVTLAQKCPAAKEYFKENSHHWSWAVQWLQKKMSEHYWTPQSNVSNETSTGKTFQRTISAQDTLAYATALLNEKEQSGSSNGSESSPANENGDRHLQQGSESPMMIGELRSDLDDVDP
Method in brief: as §1

USP25 = target: T2, USP25 (UniProt Q9UHP3)
T2 sequence (whole entry): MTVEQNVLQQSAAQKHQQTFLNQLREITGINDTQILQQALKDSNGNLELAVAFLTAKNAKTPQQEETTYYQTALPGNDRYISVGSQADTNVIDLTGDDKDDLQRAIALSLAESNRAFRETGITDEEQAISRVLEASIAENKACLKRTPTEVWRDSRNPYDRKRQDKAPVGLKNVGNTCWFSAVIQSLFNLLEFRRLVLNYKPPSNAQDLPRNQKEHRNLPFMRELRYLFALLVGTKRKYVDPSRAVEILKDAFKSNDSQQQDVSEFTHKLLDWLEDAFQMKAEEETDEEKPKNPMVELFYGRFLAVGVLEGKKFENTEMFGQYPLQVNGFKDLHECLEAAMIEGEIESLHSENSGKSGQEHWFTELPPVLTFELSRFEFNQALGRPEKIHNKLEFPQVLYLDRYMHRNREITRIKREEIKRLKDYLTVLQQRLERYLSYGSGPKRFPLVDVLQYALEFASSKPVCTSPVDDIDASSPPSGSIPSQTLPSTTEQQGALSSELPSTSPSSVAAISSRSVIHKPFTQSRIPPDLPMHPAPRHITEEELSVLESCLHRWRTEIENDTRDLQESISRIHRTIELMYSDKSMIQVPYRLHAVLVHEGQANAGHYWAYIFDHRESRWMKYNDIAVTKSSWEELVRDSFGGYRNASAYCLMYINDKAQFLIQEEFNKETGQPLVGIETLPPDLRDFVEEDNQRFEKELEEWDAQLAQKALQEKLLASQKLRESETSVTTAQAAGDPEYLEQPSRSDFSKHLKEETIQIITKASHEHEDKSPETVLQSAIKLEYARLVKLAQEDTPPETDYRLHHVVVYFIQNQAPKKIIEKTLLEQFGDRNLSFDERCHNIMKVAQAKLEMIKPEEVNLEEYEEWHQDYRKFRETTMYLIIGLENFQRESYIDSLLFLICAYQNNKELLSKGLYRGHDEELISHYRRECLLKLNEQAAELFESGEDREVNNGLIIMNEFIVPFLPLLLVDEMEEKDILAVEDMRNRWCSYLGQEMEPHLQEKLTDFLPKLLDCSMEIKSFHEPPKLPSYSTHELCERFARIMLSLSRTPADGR
Method in brief: as §1

USP28 = target: T3, USP28 (UniProt Q96RU2)
T3 sequence (whole entry): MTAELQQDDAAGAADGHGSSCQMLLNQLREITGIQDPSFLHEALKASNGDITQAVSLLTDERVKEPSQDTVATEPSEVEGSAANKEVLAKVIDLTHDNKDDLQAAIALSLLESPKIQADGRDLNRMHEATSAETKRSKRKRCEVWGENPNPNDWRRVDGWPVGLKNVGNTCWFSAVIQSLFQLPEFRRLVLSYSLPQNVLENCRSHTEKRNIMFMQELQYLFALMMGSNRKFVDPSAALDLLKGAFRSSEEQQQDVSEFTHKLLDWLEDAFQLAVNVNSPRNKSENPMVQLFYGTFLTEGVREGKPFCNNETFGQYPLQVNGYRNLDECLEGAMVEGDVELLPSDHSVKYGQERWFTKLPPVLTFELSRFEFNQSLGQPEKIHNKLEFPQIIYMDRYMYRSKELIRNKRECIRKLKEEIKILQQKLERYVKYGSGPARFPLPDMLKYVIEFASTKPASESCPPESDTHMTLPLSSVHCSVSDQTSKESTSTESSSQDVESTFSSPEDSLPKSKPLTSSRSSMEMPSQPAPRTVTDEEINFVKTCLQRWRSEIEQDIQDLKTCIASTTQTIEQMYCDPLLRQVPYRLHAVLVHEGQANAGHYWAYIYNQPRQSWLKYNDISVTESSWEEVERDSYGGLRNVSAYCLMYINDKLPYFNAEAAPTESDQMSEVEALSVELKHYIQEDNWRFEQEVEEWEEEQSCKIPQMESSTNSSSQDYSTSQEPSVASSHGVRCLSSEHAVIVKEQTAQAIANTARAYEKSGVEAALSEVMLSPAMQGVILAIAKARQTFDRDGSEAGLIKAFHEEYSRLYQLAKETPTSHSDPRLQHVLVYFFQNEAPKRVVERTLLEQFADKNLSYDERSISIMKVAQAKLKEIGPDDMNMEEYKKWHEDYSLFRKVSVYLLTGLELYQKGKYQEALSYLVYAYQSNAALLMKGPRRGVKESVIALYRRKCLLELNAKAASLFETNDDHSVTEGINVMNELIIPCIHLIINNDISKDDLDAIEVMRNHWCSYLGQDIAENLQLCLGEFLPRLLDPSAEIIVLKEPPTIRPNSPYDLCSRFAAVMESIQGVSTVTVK
Method in brief: as §1

Measured: log2 ratio of Biotin-Ahx-Ub-VS probe labelling

Cc1noc(N2CCN(C(=O)CCl)CC2)n1.Cl
inactive: USP19 -0.238 | USP24 -0.00876 | USP25 -0.13 | USP28 -0.444
